Autofluor counter: flagged as autofluorescent in microsphere protease counterscreen | hit rate 3.1% among 360,000 | compound autofluorescence counterscreen, microsphere flow cytometry; active compounds read high | AID 624483 | fluorescence intensity (concentration not given with the values); in the data active = fluorescence intensity above about 16000; inconclusive = no clear call, values can overlap the other calls
VHR inh abs: blocks human VHR1 dual specificity phosphatase; recombinant VHR phosphatase, pNPP absorbance; inhibition, % at 13.3 µM; hit rate 0.52% among 290,000; AID 1654; in the data active = inhibition above about 50%
Target sequence (P51452 whole entry, looked up): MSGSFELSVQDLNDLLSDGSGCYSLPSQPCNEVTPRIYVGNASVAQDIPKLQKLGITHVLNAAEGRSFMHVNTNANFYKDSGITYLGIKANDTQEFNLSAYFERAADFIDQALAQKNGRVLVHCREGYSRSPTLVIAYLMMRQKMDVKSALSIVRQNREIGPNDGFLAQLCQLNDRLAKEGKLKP
BoNT-A LC inh2: inhibitors of Botulinum neurotoxin A light chain protease | multiplex microsphere protease substrate cleavage, flow cytometry | inhibition, % at 10 µM | hit rate 0.17% among 360,000 | AID 588499
Anthrax LF inh2: blocks Bacillus anthracis lethal factor protease; P15917; hit rate 0.12% among 360,000; AID 588501; multiplex microsphere protease cleavage assay, LF; inhibition, % at 10 µM
BoNT-F LC inh: BoNT F light chain protease inhibition; Multiplex microsphere protease cleavage assay, flow cytometry; inhibition, % at 10 µM; hit rate 0.22% among 360,000; in the data active = inhibition above about 35%, passing the limit was not always enough; inconclusive = no clear call, values can overlap the other calls
MazF activator: MazEF (E. coli) toxin RNase activation; P0AE70; FAM/BHQ RNA-DNA oligo cleavage fluorescence, 5 h; activation, % at 20 µM; hit rate 0.32% among 350,000; in the data active = activation above about 50%
Target sequence (P0AE70 whole entry, looked up): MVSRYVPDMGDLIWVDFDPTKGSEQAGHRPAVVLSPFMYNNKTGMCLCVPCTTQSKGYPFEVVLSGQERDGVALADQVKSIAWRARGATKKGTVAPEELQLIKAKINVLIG
Numbers stand for hits. Shown are actives, neighbours in structure and some others; about 4.1% of the full set was active somewhere. Rule as the data show it, unless noted: active = inhibition above about 30%; inconclusive = no clear call, values can overlap the other calls; inactive = below that.

How did CC1=C(C(=O)OC(C)C)C(c2cccnc2)C2=C(CCCC2=O)N1 (stereo not drawn) do in these assays?
Autofluor counter: inactive; VHR inh abs: inactive; BoNT-A LC inh2: inactive; Anthrax LF inh2: inactive; BoNT-F LC inh: inactive; MazF activator: inactive

How did C1=C(c2ccc(-c3ccccc3)cc2)Nc2ncnn2C1c1ccco1 (stereo not drawn) do in these assays?
Autofluor counter: inactive; VHR inh abs: inactive; BoNT-A LC inh2: inactive; Anthrax LF inh2: inactive; BoNT-F LC inh: inactive; MazF activator: 344

How did Cc1ccc(C)c(NC(=O)CSc2nnc(C)c(=O)n2N)c1 do in these assays?
Autofluor counter: inactive; VHR inh abs: inactive; BoNT-A LC inh2: inactive; Anthrax LF inh2: inactive; BoNT-F LC inh: inactive; MazF activator: inactive

What do the screens show for `COCCCNC(=O)Cn1nc(-c2cccc(OC)c2)ccc1=O`?
Autofluor counter: inactive; VHR inh abs: inactive; BoNT-A LC inh2: inactive; Anthrax LF inh2: inactive; BoNT-F LC inh: inconclusive; MazF activator: inactive

Results for Cc1ccc(S(=O)(=O)NCC(=O)Nc2ccc(C(F)(F)F)cc2)cc1 ?
Autofluor counter: 23413; VHR inh abs: inactive; BoNT-A LC inh2: inactive; Anthrax LF inh2: inactive; BoNT-F LC inh: inactive; MazF activator: inactive

What do the screens show for `CCCCn1c(O)c(/C=C2\C=Nc3ccccc32)c(=O)[nH]c1=O`?
Autofluor counter: inactive; VHR inh abs: inactive; BoNT-A LC inh2: inactive; Anthrax LF inh2: inactive; BoNT-F LC inh: inactive; MazF activator: 254.7

How did CCN1C(=O)/C(=C/C=C2/Sc3ccc4ccccc4c3N2CCO)SC1=S do in these assays?
Autofluor counter: inactive; VHR inh abs: inactive; BoNT-A LC inh2: 63; Anthrax LF inh2: 52; BoNT-F LC inh: 36; MazF activator: inactive

What do the screens show for `Cc1ccc(-c2cc(C(=O)Nc3c(C)n(C)n(-c4ccccc4)c3=O)[nH]n2)c(O)c1`?
Autofluor counter: 22384; VHR inh abs: inactive; BoNT-A LC inh2: inconclusive; Anthrax LF inh2: inactive; BoNT-F LC inh: inactive; MazF activator: inactive

Results for COc1ccc(OC)c(S(=O)(=O)Nc2ccc(F)cc2)c1 ?
Autofluor counter: inactive; VHR inh abs: inactive; BoNT-A LC inh2: inactive; Anthrax LF inh2: inactive; BoNT-F LC inh: inactive; MazF activator: inactive

What do the screens show for `COC(=O)c1cc(=O)nc(NN=C2c3ccccc3-c3ccccc32)s1`?
Autofluor counter: inactive; BoNT-A LC inh2: inactive; Anthrax LF inh2: inactive; BoNT-F LC inh: inactive

How did CC1CCCC(NC(=O)CSc2nnc(-c3cccnc3)o2)C1C (stereo not drawn) do in these assays?
Autofluor counter: inactive; BoNT-A LC inh2: inactive; Anthrax LF inh2: inactive; BoNT-F LC inh: inactive; MazF activator: inactive

How did CS(=O)(=O)N(CC(=O)Nc1ccccc1F)C1CCCCC1 do in these assays?
Autofluor counter: inactive; VHR inh abs: inactive; BoNT-A LC inh2: inactive; Anthrax LF inh2: inactive; BoNT-F LC inh: inactive; MazF activator: inactive

Results for Cc1cc2c(n1-c1ccc(C(N)=O)cc1)CC(C)(C)CC2=O ?
Autofluor counter: 22230; VHR inh abs: inactive; BoNT-A LC inh2: inconclusive; Anthrax LF inh2: inactive; BoNT-F LC inh: inactive; MazF activator: inactive

How did CCC[C@@H]1CCCC/C=C\CCCC(=O)OCCN1C(=O)OC(C)(C)C do in these assays?
Autofluor counter: inactive; BoNT-A LC inh2: inactive; Anthrax LF inh2: inactive; BoNT-F LC inh: inactive; MazF activator: inactive

How did CN(CC(=O)Nc1ccc(Cl)c(Cl)c1)CC(=O)N1CCCCCC1 do in these assays?
Autofluor counter: inactive; BoNT-A LC inh2: inactive; Anthrax LF inh2: inactive; BoNT-F LC inh: inactive; MazF activator: inactive

What do the screens show for `COC(C)(C)[C@@H](O)COc1c2ccoc2cc2oc(=O)ccc12`?
Autofluor counter: inactive; BoNT-A LC inh2: inactive; Anthrax LF inh2: inactive; BoNT-F LC inh: inactive; MazF activator: inactive

How did COc1ccc(CNC(=O)C2CCN(C(=O)N3CCOc4ccc(C)cc43)CC2)cc1 do in these assays?
Autofluor counter: inactive; VHR inh abs: 51; BoNT-A LC inh2: inactive; Anthrax LF inh2: inactive; BoNT-F LC inh: inactive; MazF activator: inactive

What do the screens show for `Cc1cc2ncn(/N=C/c3cccnc3)c2cc1C`?
Autofluor counter: inactive; VHR inh abs: inactive; BoNT-A LC inh2: inactive; Anthrax LF inh2: inactive; BoNT-F LC inh: inactive; MazF activator: inactive

Results for Cc1ccc(-n2ncc(-c3nn[nH]n3)c2N)cc1 ?
Autofluor counter: inactive; VHR inh abs: inactive; BoNT-A LC inh2: inactive; Anthrax LF inh2: inactive; BoNT-F LC inh: inactive; MazF activator: inactive

Results for CC1CCC2C(C1)OS(=O)(=O)NC2(C)C (stereo not drawn) ?
VHR inh abs: inactive

Results for O=C(NCc1ccc(F)cc1)C1CC(=O)N(C2CCCCCCC2)C1 (stereo not drawn) ?
Autofluor counter: inactive; VHR inh abs: 56; BoNT-A LC inh2: inactive; Anthrax LF inh2: inactive; BoNT-F LC inh: inactive; MazF activator: inactive

Results for Cc1nc(N2CCOCC2)c(C#N)c2c1COC(C)(C)C2 ?
Autofluor counter: 20542; VHR inh abs: inactive; BoNT-A LC inh2: inactive; Anthrax LF inh2: inactive; BoNT-F LC inh: inactive; MazF activator: inactive

How did CN(C)C(=O)c1nc2ccc(Cl)cn2c1CNCc1ccccc1OC(F)(F)F do in these assays?
Autofluor counter: inactive; VHR inh abs: inactive; BoNT-A LC inh2: inactive; Anthrax LF inh2: inactive; BoNT-F LC inh: inactive; MazF activator: inactive

How did COc1ccc(NC(=O)c2cc(-c3ccco3)on2)cc1OC do in these assays?
Autofluor counter: inactive; VHR inh abs: 53; BoNT-A LC inh2: inactive; Anthrax LF inh2: inactive; BoNT-F LC inh: inactive; MazF activator: inactive

How did CCn1cnc2cc(NCc3ccc(OC)cc3)ccc21 do in these assays?
Autofluor counter: 23891; VHR inh abs: inactive; BoNT-A LC inh2: inactive; Anthrax LF inh2: inactive; BoNT-F LC inh: inactive; MazF activator: inactive

What do the screens show for `Cc1cccc(Nc2nc(-c3ccncc3)cs2)c1`?
Autofluor counter: inactive; VHR inh abs: 51; BoNT-A LC inh2: inactive; Anthrax LF inh2: inactive; BoNT-F LC inh: inactive; MazF activator: inactive

What do the screens show for `O=C1NCCCCC1NS(=O)(=O)c1ccc(Cl)cc1` (stereo not drawn)?
Autofluor counter: inactive; VHR inh abs: inactive; BoNT-A LC inh2: inactive; Anthrax LF inh2: inactive; BoNT-F LC inh: inactive; MazF activator: inactive

What do the screens show for `COC(=O)c1sc(=S)n(-c2cccc(Cl)c2)c1N`?
Autofluor counter: 26583; VHR inh abs: inactive; BoNT-A LC inh2: inactive; Anthrax LF inh2: inactive; BoNT-F LC inh: inactive; MazF activator: inactive

Results for CCCCN(C(=O)c1cc2ccccc2o1)c1c(N)n(CCCC)c(=O)[nH]c1=O ?
Autofluor counter: inactive; BoNT-A LC inh2: inactive; Anthrax LF inh2: inactive; BoNT-F LC inh: inactive; MazF activator: inactive

How did COc1cccc(S(=O)(=O)NCc2ccc(C(=O)N3CCN(C)CC3)cc2)c1 do in these assays?
Autofluor counter: inactive; VHR inh abs: inactive; BoNT-A LC inh2: inactive; Anthrax LF inh2: inactive; BoNT-F LC inh: inactive; MazF activator: inactive

Results for CSc1ccc(C(=O)C2CCCN(C)C2)cc1 (stereo not drawn) ?
Autofluor counter: inactive; VHR inh abs: 53; BoNT-A LC inh2: inactive; Anthrax LF inh2: inactive; BoNT-F LC inh: inactive; MazF activator: inactive

Compound activity as filed in PubChem BioAssay.
